Test results reported in PubChem BioAssay (NCATS).
Inconclusive results are not listed. A call without a number means that no potency is given here. Active and inactive are the calls of the source. The call rests on the fitted dose curve; in most records, active means well fitted cell-killing curve with a large enough effect; inconclusive means small, poorly fitted or top-dose-only effect; inactive means flat fitted curve, though single readings scatter.

Experiment: qHTS of pediatric cancer cell lines to identify multiple opportunities for drug repurposing: Primary screen for TC32 cells (AID 1347089); further: nearly all actives have a fitted effect of over 60% in size
Conditions: TC32 Ewing sarcoma viability, CellTiter-Glo luminescence, 48 h; series mostly up to 45.8 µM
Source text: Drug repurposing or repositioning has been offered as a strategy for drug development in oncology programs. This approach has special potential for childhood cancers and other rare or orphan diseases, where the expected return on new drug development has been a disincentive to pharmaceuticals.
In this project we exploit the poly-pharmacology of drugs to discover new indications via phenotypic screening of a panel of 19 well-characterized cell lines derived from solid tumors seen in children and adolescents. The goal is to identify approved drugs with previously unrecognized anticancer properties that has the potential to reveal new mechanisms and biological processes involved in carcinogenesis or drug resistance. We employed a titration-based paradigm (quantitative high-throughput screening or qHTS), where all compounds were tested at multiple concentrations for their effect on cell viability. Concentration-response curves (CRCs) were derived directly from the primary screen, and both potency and efficacy values were used to identify compounds with robust bioactivity profiles. We screened the NIH Chemical Genomics Center (NCGC) Pharmaceutical Collection (NPC) and Mechanism Interrogation Plate (MIPE) small molecule collections of approved and investigational compounds against these cell lines; and measured metabolically active cells after 48 hours of compound treatment as a proxy for cell viability.
Assay Submitter: Nathalia J. Martinez, National Center for Advancing Translational Sciences, National Institutes of Health, Rockville, MD, USA; email: natalia.martinez@nih.gov
[1] Shen, M et al. Quantitative high-throughput phenotypic screening of pediatric cancer cell lines identifies multiple opportunities for drug repurposing. Oncotarget 2017 Dec 19;9(4):4758-4772. PMID 29435139.
The cells were obtained from University of North Carolina (UNC), Pediatric Preclinical Testing Program (PPT), and Coriell Institute (CI).
qHTS cell viability assay:
Cells were assayed in growth media at a density of 500-1,000 cells/well. Five microliters of cells were dispensed into 1,536-well, white, solid-bottom, TC-treated plates (Greiner Bio One) using a multidrop dispenser and incubated at 37 degrees C, 5% CO2, under a humidified atmosphere for 5 hours. Twenty-three nanoliters of compounds and controls (neutral control DMSO or positive control bortezomib at final concentration of 2.3 uM) were subsequently transferred by Kalypsys pintool. For primary screens, the MIPE collection was tested at 11-point dilutions (final concentrations range from 0.78 nM to 46 µM) and the NPC collection at 8-point dilutions (final concentrations range from 0.59 nM to 46 µM). Compounds tested in follow-up screens were assayed at 11-point dilutions. Cells were incubated for 48 hours, followed by addition of 3 uL of CellTiter-Glo (Promega). After a 15min incubation at room temperature, samples were analyzed for luminescence intensity using a ViewLux High-throughput CCD imager equipped with clear filters.
In the case of Oc1ccccc1, the Potency is reported as “inactive”.
For CN1C(CSCC(F)(F)F)Nc2cc(Cl)c(S(N)(=O)=O)cc2S1(=O)=O (stereo not given), the Potency was “inactive”.
With Cc1ccc(C(=O)Oc2ccc(C(O)CNC(C)(C)C)cc2OC(=O)c2ccc(C)cc2)cc1 (stereo not given) the Potency was “inactive”.
With CN1CC(=O)N2[C@H](c3ccc4c(c3)OCO4)c3[nH]c4ccccc4c3C[C@@H]2C1=O the Potency was “inactive”.
With O=P(O)(O)OCC(O)CO (stereo not given) the Potency was “inactive”.
With C/C=C(/C(=C/C)c1ccc(OC(C)=O)cc1)c1ccc(OC(C)=O)cc1 the Potency was “inactive”.
For CCCCCCCC(=O)[O-].CCCCCCCC(=O)[O-].[Zn+2], the Potency was “inactive”.
For CC(CC(C#N)(c1ccccc1)C(C)C)N(C)C (stereo not given), the Potency was “inactive”.
With Cc1nc(C2CCCCC2)c(-c2ccc(S(N)(=O)=O)c(F)c2)o1 the Potency was “inactive”.
With CCCCN(CCCC)C(C(N)=O)c1ccc(OC)cc1 (stereo not given) the Potency was “inactive”.
For CN1C(=O)c2ccccc2C1=O, the Potency was “inactive”.
For COc1c(N2C[C@@H]3CCCN[C@@H]3C2)c(F)cc2c(=O)c(C(=O)O)cn(C3CC3)c12, the Potency was “inactive”.
With CCCC(=O)O[C@]1(C(=O)CC)CC[C@H]2[C@@H]3CCC4=CC(=O)CC[C@]4(C)[C@H]3[C@@H](O)C[C@@]21C the Potency was “inactive”.
In the case of O=C(c1ccco1)N1CCNCC1, the Potency is reported as “inactive”.
With COCCOCC(OC)OC the Potency was “inactive”.
For N#CSCC(=O)O, the Potency was “inactive”.
For O=C1NC(c2ccccc2)(c2ccccc2)C(=O)N1COP(=O)(O)O, the Potency was “inactive”.
In the case of O=C(OCC(COC(=O)c1cccnc1)(COC(=O)c1cccnc1)COC(=O)c1cccnc1)c1cccnc1, the Potency is reported as “inactive”.
In the case of Nc1c(I)cc(I)c(C(=O)N(CCC(=O)O)c2ccccc2)c1I, the Potency is reported as “inactive”.
For O=C(NO)c1ccccc1, the Potency was “inactive”.
In the case of Cc1ccc(Cl)c(OCC(O)CNC(C)(C)C)c1 (stereo not given), the Potency is reported as “inactive”.
In the case of Cc1ccc(C(C)OC(=O)C2(C)CCC(C(=O)O)C2(C)C)cc1 (stereo not given), the Potency is reported as “inactive”.
With CN1CCN(N)CC1 the Potency was “inactive”.
In the case of COc1cc(C(=O)NC2CCCNC2)cc(OC)c1OC (stereo not given), the Potency is reported as “inactive”.
With O=C(O)CCC(=O)OC[C@@H](NC(=O)C(Cl)Cl)[C@H](O)c1ccc([N+](=O)[O-])cc1 the Potency was “inactive”.
With CCOc1ccc(NS(=O)(=O)c2ccc(N)cc2)nn1 the Potency was “inactive”.
For CCOC(=O)N1CCC(n2c(=O)[nH]c3cc(Cl)ccc32)CC1, the Potency was “inactive”.
For O=C(O)CCCC[C@@H]1SC[C@@H]2NC(=O)N[C@@H]21, the Potency was “inactive”.
For CCOC(=O)CN1CCCC1=O, the Potency was “inactive”.
For CC(NC(CCc1ccccc1)C(=O)O)C(=O)N1C(=O)N(C)CC1C(=O)O (stereo not given), the Potency was “inactive”.
In the case of O=C(CCC1CCN(Cc2ccccc2)CC1)c1ccc2c(c1)NCCCC2, the Potency is reported as “inactive”.
In the case of CCOC(=O)c1ccc(NC(=O)CN2CCCCC2)cc1, the Potency is reported as “inactive”.
In the case of OC(CCCN1CCCCC1)(c1ccccc1)c1ccccc1, the Potency is reported as “inactive”.
For CCCCCN(CCCOC)C(=O)C(CCC(=O)O)NC(=O)c1ccc(Cl)c(Cl)c1 (stereo not given), the Potency was “inactive”.
For CCOC(=O)C(=O)CCCCCCl, the Potency was “inactive”.
In the case of CN(C)CCN(Cc1ccsc1)c1ccccn1, the Potency is reported as “inactive”.
For CC(=O)O[C@H]1CC[C@@]2(C)C(=CC[C@@H]3[C@@H]2CC[C@]2(C)C(C(C)=O)=CC[C@@H]32)C1, the Potency was “inactive”.
With CC(C)OP(=O)(CP(=O)(OC(C)C)OC(C)C)OC(C)C the Potency was “inactive”.
In the case of O=C(O)CCCC[P+](c1ccccc1)(c1ccccc1)c1ccccc1, the Potency is reported as “inactive”.
In the case of CN(C(=O)C(Cl)Cl)c1ccc(OC(=O)c2ccco2)cc1, the Potency is reported as “inactive”.
